UGM FP inh – Mtb UDP-galactopyranose mutase inhibition; purified UGM, fluorescence polarization probe displacement; inhibition, % at 10 µM; hit rate 0.06% among 320,000; AID 504406; in the data active = inhibition above about 10%, passing the limit was not always enough
PrPC TRFRET – inhibitors of human cell surface prion protein PrPC | hit rate 0.43% among 370,000 | P04156 | TR-FRET read-out | AID 720596 | inhibition, % at 13.8 µM; in the data active = inhibition above about 24%; note: 0% = median of the test wells and 100% = reference compound wells
Rv3671c inh – Rv3671c (M. tuberculosis) protease inhibition; P9WHR9; inhibition, % at 5.96 µM; hit rate 0.048% among 320,000; in the data active = inhibition above about 38%;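 note: extracellular domain of Rv3671c used as enzyme; 0% = enzyme with DMSO and 100% = no enzyme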
PrP UTR inh – inhibition of PrP 5' UTR reporter expression; inhibition, % (test concentration not listed); cell-based PrP 5' UTR mRNA reporter, plate reader; AID 488862; hit rate 0.35% among 340,000; in the data active = inhibition above about 52%; note: 0 = median of the neutral control wells
FadD28 FP inh – M. tuberculosis FadD28 bisubstrate binding inhibition. FadD28 bisubstrate probe binding, fluorescence polarization. inhibition, % at 12.5 µM. hit rate 0.22% among 360,000; in the data active = inhibition above about 8.5%, passing the limit was not always enough
SSB-PriA inh – blocks PriA binding to SSB C-terminal tail. AlphaScreen SSBct-PriA binding, biotinylated peptide. inhibition, % at 33 µM. hit rate 0.6% among 430,000; in the data active = inhibition mostly above about 37%, no sharp cut-off; inactive = mostly below about 20%;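 note: plate controls were negative control peptide for no effect and reference peptide for full effect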
PrPC confirm – cell surface PrPC inhibition, TR-FRET confirmation; shares compounds with PrPC TRFRET; cell surface PrPC level; inhibition, % at 13.8 µM; hit rate 65% among 1,500; AID 743200; in the data active = inhibition above about 25%
LD9 tox – kills or reduces viability of LD9 cells in PrPc counter-screen; hit rate 29% among 1,500; LD9 cells cytotoxicity, luminescence viability; AID 743201; shares compounds with PrPC TRFRET; inhibition, % at 13.8 µM; in the data active = inhibition above about 9.5%
* hit, by the source's call; ? = inconclusive; . = not tested or not shown; ! = repeats disagree. In the library only some 1.2% were active in any assay of this set; here they are far more common.

SMILES	UGM FP inh	PrPC TRFRET	Rv3671c inh	PrP UTR inh	FadD28 FP inh	SSB-PriA inh	PrPC confirm	LD9 tox
O=c1cc(-c2ccccc2)oc2cc(O)ccc12	.	5	.	-47	-1	-1	.	.
Cc1ccc(S(=O)(=O)N2CCN(C(=O)c3c(C)nn(-c4ccccc4)c3Cl)CC2)cc1	.	-6	1	-5	-4	-11	.	.
COC(=O)c1ccc(NC(=O)c2nc(S(=O)(=O)Cc3cccc(C)c3)ncc2Cl)cc1	2	84*	-25	-4	-1	-10	46*	96*
CN1C(=O)C(C)(C)c2cc(S(=O)(=O)N3CCCC(C(=O)NCc4ccc(Cl)cc4)C3)ccc21 (centres undefined)	0	41*	-5	-39	-4	-5	45*	-2
CC(C)Cc1ccc(C(C)C(=O)Nc2ccc(O)cc2)cc1 (centres undefined)	-2	28*	-5	-3	0	15	21	0
Clc1ccccc1CNc1ncnc2c1cnn2-c1ccccc1	.	.	.	.	.	-27	.	.
Cc1nc2ccccc2c2oc(C(=O)N3CCC(N4CCCCC4)CC3)cc12	-2	.	-11	-15	-1	0	.	.
N#CC(C#N)=C(Nc1ccc(F)cc1)SCc1cccc(F)c1	0	28*	2	-4	-3	-8	33*	35*
Cc1ccc(-n2cc(-c3ccccc3)c3c(NCCCN4CCCC4=O)ncnc32)cc1Cl	.	.	.	.	.	13	.	.
Cn1c(=O)c2cc(NC(=O)NCc3ccccc3)ccc2n1Cc1cccc(C(F)(F)F)c1	.	25*	.	.	-2	.	15	-3
O=C1C2N=NN(Cc3nc(-c4ccc5c(c4)OCO5)no3)C2C(=O)N1c1ccc2c(c1)CCC2 (centres undefined)	.	.	.	.	.	-11	.	.
COc1ccc(S(=O)(=O)N(C)C[C@H]2Oc3ccc(NC(=O)Nc4ccc(C(F)(F)F)cc4)cc3C(=O)N([C@H](C)CO)C[C@@H]2C)cc1	2	-1	-231	-16	-2	-7	.	.
NC(=O)C1=C[C@@H](c2coc3ccccc3c2=O)C[C@@H](OCc2ccc(CO)cc2)O1	-3	40*	1	-42	-3	-11	31*	1
CN1CCSc2ccc(C(=O)NCc3ccccc3F)cc21	-4	17	3	-21	-2	13	.	.
CCSc1nsc(NC(=O)Nc2ccccc2F)n1	1	12	-8	-15	-1	-6	.	.
COCc1cc(=O)[nH]c(Nc2nc3ccc(C)cc3o2)n1	3	32*	-10	-42	0	-2	13	48*
CCOc1cn(C)c(C(=O)Nc2ccc3c(c2)OCO3)cc1=O	.	.	.	.	.	-1	.	.
COc1ccc(-c2nc3ccc(Br)cn3c2Cc2cccc(F)c2)cc1OC	.	36*	.	.	-5	.	65*	-8
CCOc1cc(S(=O)(=O)n2c(C)nc3ccccc32)ccc1F	1	59*	0	7	0	6	14	-4
CCc1ccc(NC(=O)c2nc(S(=O)(=O)Cc3ccccc3)ncc2Cl)cc1	-2	64*	-17	-20	-4	.	24	96*
CN(C)S(=O)(=O)c1ccc(N2CCCC2)c(C(=O)Nc2nc3ccccc3s2)c1	2	61*	-3	-36	0	5	61*	-5
NC(=O)C1=C[C@@H](c2coc3ccccc3c2=O)C[C@@H](OCCCCO)O1	3	27*	4	-2	-1	0	32*	-3
O=C(Nc1ccccc1Cc1nc(-c2cnccn2)no1)C1CCOC1 (centres undefined)	.	.	.	.	.	21	.	.
COc1cc(C(=O)Nc2scc(-c3ccc(C)cc3)c2C(=O)O)cc(OC)c1OC	-3	60*	9	-25	1	-13	69*	-5
COc1ccc(/C=C\C(=O)NCc2ccc3c(c2)cc(C)n3C)cc1OC	-2	81*	-1	-14	-4	15	59*	-9
Cc1ccn2c(=O)c(NC(=O)C(F)(F)F)c(C)nc2c1	.	.	.	.	.	-9	.	.
CCOc1ccc(NC(=O)C2C(c3ccccc3)C2(Cl)Cl)cc1 (centres undefined)	-1	17	-4	-16	-1	2	.	.
COc1ccc(C2C(=C(O)c3ccccc3)C(=O)C(=O)N2CCN2CCOCC2)c(OC)c1 (centres undefined)	.	.	.	.	.	-1	.	.
N#CC(=C=[N-])C1=C(C#N)C(c2ccccc2F)C([n+]2ccccc2)C(O)(C2CC2)N1 (centres undefined)	2	63*	-1	1	?	-8	22	0

Bioassay records (PubChem BioAssay)
